Sampled rows, rich in hits. Any-hit rate of the full collection: about 4.7%.
HepG2 tox: HepG2 cytotoxicity, counter-screen for TGF-b inhibitors | HepG2 CAGA-GFP viability, ATP luminescence, 18 h | Potency, µM (series often up to 46.1 µM), without a hit: at the top dose activity change, negative = cytotoxicity, usual class: cytotoxic | actives 0.76% (n = 410,000) | AID 588856; also: potency is read from the fitted curve at half-maximal effect
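CellTiter-Glo luminescence gave cytotoxicity after 18 hours at 37 degrees C. The cells were HepG2 CAGA-GFP in 1% FBS DMEM, stimulated with 500 pg/mL TGF-beta after compound addition. %Activity was normalised to no-cell wells (complete cell-killing) and DMSO (no toxicity), and curves were fitted and classified.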
ATXN viability: cell viability loss in ATXN counter-screen | AID 651635 | Potency, µM (titrated, usually from 56.7 µM), actives largely listed as cytotoxic | actives 0.49% (n = 400,000) | S2 cells (HEK-293 line with an ATXN2-luciferase reporter) viability, CellTiter-Fluor protease fluorescence, 24 h; also: potency is read from the fitted curve at half-maximal effect; nearly all actives have a fitted effect of over 40% in size
DRD3 agonist: agonists of human D3 dopamine receptor. D3R DiscoveRx beta-arrestin cells, luminescence, 90 min. max activation, %. actives 0.58% (n = 410,000). AID 652048; in the data active = max activation above about 30%; also: 0% is about no effect
Target sequence (P35462 whole entry, looked up): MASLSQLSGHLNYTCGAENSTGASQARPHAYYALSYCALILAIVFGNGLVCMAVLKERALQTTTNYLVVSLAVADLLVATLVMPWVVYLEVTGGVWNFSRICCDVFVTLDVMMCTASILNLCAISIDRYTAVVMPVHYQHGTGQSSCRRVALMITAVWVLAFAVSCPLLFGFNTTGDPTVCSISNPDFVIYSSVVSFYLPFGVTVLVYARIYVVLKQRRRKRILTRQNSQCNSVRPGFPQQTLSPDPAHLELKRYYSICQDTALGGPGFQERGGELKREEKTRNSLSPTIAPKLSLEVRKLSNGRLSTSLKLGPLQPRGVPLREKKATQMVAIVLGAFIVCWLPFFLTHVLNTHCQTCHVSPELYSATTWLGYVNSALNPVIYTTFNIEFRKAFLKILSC
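Agonist-mode cell screen: cells plated at 1500/well and incubated overnight at 37 °C, then exposed to library compounds for 90 min at 37 °C. Detection reagent was added for 30–60 min at room temperature, and luminescence was read.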
ATXN2 expr inh: inhibitors of ATXN2 expression. HEK-293 ATXN2-luciferase reporter, luminescence, 24 h. Potency, µM (top dose mostly 57 µM), inactives show at the top dose activity change, negative = inhibition, actives largely listed as inhibitors. actives 0.72% (n = 360,000). AID 1745845; also: potency is read from the fitted curve at half-maximal effect; % is scaled to controls: 0 for no effect and ±100 for the full control effect; nearly all actives have a fitted effect of over 55% in size
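ATXN2-luciferase reporter cells (luciferase flanked by upstream and downstream ATXN2 gene portions) were treated 24 h at 37 °C with compounds at up to 57 uM. SteadyGlo luminescence gave expression; GF-AFC fluorescence gave viability.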
TGFb SMAD3 inh: inhibitors of TGF-b signaling; AID 588855; HepG2 CAGA-GFP TGF-b/SMAD3 reporter, GFP fluorescence, 18 h; TGF-beta stimulated, 500 pg/mL final; actives 1.2% (n = 410,000); Potency, µM (series often up to 46.1 µM), for the others: top-dose activity, negative = inhibition, usual class: inhibitors; also: potency is read from the fitted curve at half-maximal effect; % is scaled to controls: 0 for no effect and ±100 for the full control effect; nearly all actives have a fitted effect of over 65% in size
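Inhibition was scored as loss of TGF-beta-induced (500 pg/mL final, 18 hours, 37 degrees C) GFP in HEPG2 cells carrying a CAGA-GFP reporter, in DMEM with 1% FBS. Well GFP was summed per cell; Activity was normalised to unstimulated and stimulated DMSO wells, then concentration-response fitting.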
DRD3 antagonist: blocks the human D3 dopamine receptor. P35462. D3R cells, DiscoveRx beta-arrestin luminescence, antagonist mode; hits give low values. max response, negative = inhibition, %. actives 2.5% (n = 360,000). AID 652054; in the data active = max response below about -50%; inconclusive = no clear call, values can overlap the other calls; also: % is scaled to controls: 0 for no effect and ±100 for the full control effect
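Cells expressing the human receptor were seeded at 1500 cells/well, incubated overnight at 37 degrees C in 5% CO2, then exposed to library compounds with dopamine controls for 90 minutes at 37 degrees C before luminescent detection.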
* hit, by the source's call; i = inactive; ? = inconclusive; . = no result shown. Unless noted, calls follow the shape of the dose curve; as a rule, active = well fitted curve in the direction sought with a large enough effect; inconclusive = small, poorly fitted or top-dose-only effect, or another doubt; inactive = no such curve, though single readings can be large; an effect the other way counts as inactive or inconclusive.

SMILES	HepG2 tox	ATXN viability	DRD3 agonist	ATXN2 expr inh	TGFb SMAD3 inh	DRD3 antagonist
COc1ccc2c3c1O[C@H]1[C@@H](O)C=C[C@H]4[C@@H](C2)N(C)CC[C@@]341	.	14.1µM*	-4.4	?	.	.
Cc1ccccc1CCNCc1ccc(Br)cc1	-84.2%	i	-4.0	-25.0%	?	-58.7*
O=C(NCCSc1c(-c2ccccc2)[nH]c2ccccc12)c1ccc(S(=O)(=O)N2CCOCC2)cc1	-24.7%	?	4.0	-31.6%	?	.
Cc1cnc(C)c(Nc2nc(C(N)Cc3ccc(C(F)(F)F)cc3)cs2)n1 (stereo not given)	-108.7%	?	-4.6	?	?	6.7
O=C(CBr)Nc1ccc(Cl)cc1C(=O)c1ccccc1F	.	i	.	-7.2%	.	.
CCc1ccccc1NC(=O)NNS(=O)(=O)c1cc(C)ccc1C	0.2%	i	2.0	-11.4%	84.9%	6.2
COc1ccc(C(=O)C(Cc2ccccc2)N(C)C)cc1 (stereo not given)	-14.5%	i	-13.0	0.6%	4.6%	8.7
COc1ccc(C(CNC(=O)c2ccc3c(c2)CCC3)N(C)C)cc1 (stereo not given)	-6.4%	i	-12.3	-17.9%	2.5%	-80.6*
COc1ccccc1NC(=O)N(Cc1ccc2c(c1)OCO2)C1CCN(Cc2ccccc2)CC1	-28.9%	?	-33.7	?	8.91µM*	.
CCOc1ccc(-n2c(-c3ccoc3)nc3ccccc3c2=O)cc1	1.5%	i	10.1	-14.1%	-16.2%	21.1
NP(=O)(OCCCc1ccccc1)c1ccccc1 (stereo not given)	6.0%	i	35.6*	9.3%	0.8%	-14.8
CC1(C)[C@H](C=C(Cl)Cl)[C@H]1C(=O)OCc1c(F)c(F)cc(F)c1F	.	.	11.8	.	.	.
CN1CCC(c2c[nH]c3ccccc23)C1 (stereo not given)	-8.6%	i	-2.5	.	-1.6%	-100.0*
Cc1cc2c(C(C)C)c(O)c(O)c(C=O)c2c(O)c1-c1c(C)cc2c(C(C)C)c(O)c(O)c(C=O)c2c1O	1.41µM*	25.1µM*	13.4	?	1.12µM*	.
Cc1oc(-c2ccc(Cl)cc2)nc1CN1CCC(C(=O)NCCCN2CCN(c3cccc(Cl)c3)CC2)CC1	-22.8%	.	-25.6	.	15.8µM*	.
O=C(c1ccc2c3c(cccc13)CC2)C1CCCN(Cc2ncc[nH]2)C1 (stereo not given)	-35.1%	i	-8.2	-32.1%	?	-12.0
CCCN(CCC)c1c([N+](=O)[O-])cc(S(N)(=O)=O)cc1[N+](=O)[O-]	.	50.1µM*	-3.0	50.1µM*	.	.
CCN1CCN(c2cc(N3CCCC3)c(F)cc2[N+](=O)[O-])CC1	-25.5%	?	-37.9	-10.5%	0.0%	-69.2*
c1ccc(CCN2CCOCC2)cc1	11.5%	.	.	.	-5.2%	.
CCOc1ccc(CN2CCN(C(=O)Cc3ccccc3)CC2)cc1	-12.6%	i	-11.0	-22.1%	-25.0%	-16.4
O=c1[nH]c(CN2CC=C(c3ccccc3)CC2)nc2cc(C(F)(F)F)ccc12	-20.3%	?	-0.9	-10.0%	11.3%	-27.2
CSCC[C@@H](NC(=O)[C@@H](Cc1ccccc1)NC(=O)CNC(=O)CNC(=O)[C@@H](N)Cc1ccc(O)cc1)C(=O)O	.	.	.	4.5%	.	.
Cc1oc(-c2cccc(Cl)c2)nc1CN1CCC(C(=O)NCCCN2CCN(c3ccc(F)cc3)CC2)CC1	-10.1%	i	-13.0	-30.8%	?	.
COc1ccc(-c2nc3ccc(Br)cn3c2CC(=O)N2CCCC2)cc1OC	.	i	-8.3	5.7%	.	-52.0*
C[C@]12CC[C@H]3[C@@H](CCC4=C(O)C(=O)CC[C@@H]43)[C@@H]1CC[C@@H]2OC(=O)CCC1CCCC1	.	.	3.2	.	.	.
CCN1CCN(c2ncnc3ccc(Br)cc23)CC1	1.2%	i	-1.3	-1.8%	-1.1%	-65.7*

Screens: PubChem BioAssay, National Center for Advancing Translational Sciences (NCATS)
